Compounds with a hit are over-represented: about 3.9% of the library has one in this group of screens.
BoNT A protease = BoNT/A light chain protease inhibitors, primary screen, biochemical, flow cytometry, MLPCN library; 360,000 tested, 0.17% active; Botulinum neurotoxin type A light chain protease (Clostridium botulinum A str. ATCC 3502); multiplex microsphere protease substrate cleavage; inhibition, % at 10 µM; note: plate controls were buffer without enzyme for full effect and enzyme alone for no effect
3CLpro inhibitor = SARS-CoV 3CLpro protease inhibitors, primary screen, biochemical, quenched FRET | recombinant SARS-CoV 3CLpro, quenched FRET peptide cleavage | inhibition, % at 6 µM | AID 1706, 2009 | Replicase polyprotein 1ab (Severe acute respiratory syndrome coronavirus), P0C6X7 | 290,000 tested, 0.14% active; in the data active = inhibition above about 12%
BoNT-F LC inh = BoNT/F light chain protease inhibitors, primary screen, biochemical, flow cytometry, MLPCN library. Botulinum neurotoxin type F light chain protease (Clostridium botulinum). Multiplex microsphere protease cleavage assay. inhibition, % at 10 µM. 360,000 tested, 0.22% active. AID 588497, 2011; in the data active = inhibition above about 35%, passing the limit was not always enough; inconclusive = no clear call, values can overlap the other calls; note: plate controls were buffer without enzyme for full effect and enzyme alone for no effect
CCHF vOTU inh = CCHFV vOTU protease inhibitors, primary screen, biochemical, Pep-AMC substrate, fluorescence | 370,000 tested, 0.55% active | inhibition, % at 11.5 µM | Crimean-Congo hemorrhagic fever virus L polyprotein viral ovarian tumor (vOTU) protease …; in the data active = inhibition above about 30%; note: 0% = vehicle wells with enzyme and 100% = no enzyme wells
Bead autofluor = counter-screen for toxin protease inhibitors: compound fluorescence; 360,000 tested, 3.1% active; fluorescence intensity (no concentration beside the values); compound autofluorescence counterscreen, microsphere flow cytometry; hits give high values; in the data active = fluorescence intensity above about 16000; inconclusive = no clear call, values can overlap the other calls
Anthrax LF inh2 = Bacillus anthracis LF protease inhibitors, primary screen, biochemical, multiplex microsphere, MLPCN library. multiplex microsphere protease cleavage assay. AID 588501, 2011. Lethal factor (Bacillus anthracis), P15917. inhibition, % at 10 µM. 360,000 tested, 0.12% active; note: plate controls were buffer without enzyme for full effect and enzyme alone for no effect
Target sequence (P15917 whole entry, looked up): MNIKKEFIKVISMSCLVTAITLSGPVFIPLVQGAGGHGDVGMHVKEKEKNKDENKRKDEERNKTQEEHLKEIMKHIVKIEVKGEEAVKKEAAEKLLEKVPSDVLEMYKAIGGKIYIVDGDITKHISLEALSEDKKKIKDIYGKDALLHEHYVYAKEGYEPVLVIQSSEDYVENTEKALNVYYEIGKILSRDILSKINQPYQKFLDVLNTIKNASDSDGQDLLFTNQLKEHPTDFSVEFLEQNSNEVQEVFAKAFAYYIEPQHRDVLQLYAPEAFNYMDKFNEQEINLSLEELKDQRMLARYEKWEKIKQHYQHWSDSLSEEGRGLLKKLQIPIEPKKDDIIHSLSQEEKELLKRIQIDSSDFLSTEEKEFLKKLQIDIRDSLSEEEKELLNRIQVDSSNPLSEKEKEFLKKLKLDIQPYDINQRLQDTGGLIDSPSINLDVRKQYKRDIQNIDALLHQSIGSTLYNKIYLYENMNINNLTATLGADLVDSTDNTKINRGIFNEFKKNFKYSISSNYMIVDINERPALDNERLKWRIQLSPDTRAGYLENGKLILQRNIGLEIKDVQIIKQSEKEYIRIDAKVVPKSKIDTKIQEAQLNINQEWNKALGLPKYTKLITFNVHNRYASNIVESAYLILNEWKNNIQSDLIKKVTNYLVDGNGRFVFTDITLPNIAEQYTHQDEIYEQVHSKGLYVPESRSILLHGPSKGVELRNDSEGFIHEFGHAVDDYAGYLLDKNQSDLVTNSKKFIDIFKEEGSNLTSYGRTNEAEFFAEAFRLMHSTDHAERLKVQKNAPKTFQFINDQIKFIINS
* marks the source's active call; other numbers are inactive results; ? = inconclusive; . = no result given. Cut-off read from the data, not from the text of the source, unless noted: active = inhibition above about 30%; inconclusive = no clear call, values can overlap the other calls; inactive = below that.

SMILES	BoNT A protease	3CLpro inhibitor	BoNT-F LC inh	CCHF vOTU inh	Bead autofluor	Anthrax LF inh2
COc1ccc(F)cc1S(=O)(=O)NC1CCCC1	-2	-6	-2	.	20620*	0
Cc1ccc(S(=O)(=O)N(CCc2ccccc2)CC(=O)N2CCOCC2)cc1	.	.	.	-7	.	.
Cc1nc2nc(NC(=O)c3ccco3)nn2c(C)c1Cl	0	-2	-6	1	5430	2
COc1ccc(/C=C/C(=O)c2ccc(OC)cc2OC)cc1	1	6	-2	4	5248	-1
COC(=O)C1=C(C)N(Cc2ccccc2C(F)(F)F)C(=NCc2cccc(C(F)(F)F)c2)NC1CCc1ccccc1 (stereo not given)	.	.	.	13	.	.
COc1ccc(NC(=O)C(=O)Nc2cccc3cccnc23)cc1OC	-4	4	0	5	3094	-4
CN1C/C(=C\c2ccc(N3CCOCC3)cc2)C(=O)/C(=C/c2ccc(N3CCOCC3)cc2)C1	34*	2	7	-15	9043	33*
CCc1ccc(NC(=O)N(CCN2CCOCC2)Cc2ccc3c(c2)CCCN3CC)cc1	0	3	-24	1	8466	-8
CC(=O)N1C[C@@H](CN2C(=O)CCC2=O)[C@@H]2C[C@H]1c1ccccc1N2C	.	.	.	-7	.	.
Cc1nc2ccccn2c1C(=O)N/N=C/c1cc(C)n(-c2ccc(Br)cc2)c1C	-4	0	-8	2	23974*	-6
COc1ccc(OCC(=O)OCCN2C(=O)c3ccccc3C2=O)cc1	4	0	7	-10	20429*	-1
COc1cc(OC)c(C2=NOC(C(=O)N3CCCc4ccccc43)C2)cc1Cl (stereo not given)	-2	2	0	-10	23619*	-7
COc1ccc(NC(=O)CSc2nnc(-c3ccncc3)n2CC2CCCO2)c(OC)c1 (stereo not given)	0	0	-16	-9	2924	-4
COc1ccc(-c2csc(-n3cccn3)n2)cc1	-3	4	-21	2	3739	-7
COC(=O)c1cccc(NC(=O)CSc2nc(=O)cc(N)n2-c2ccccc2)c1	-1	3	0	-3	16937*	-3
O=C(OCc1ccc(Cl)cc1)c1ccccc1C(=O)c1ccccc1	-3	3	-8	6	17651*	-12
C(COC1CC2CC1C1C2CC2OC21)OC1CC2CC1C1C2CC2OC21 (stereo not given)	0	.	4	1	3254	-6
CCCn1c(=S)[nH]c2cc(OC)c(OC)cc2c1=O	-1	-1	-2	.	22976*	-1
O=C(CCN1CCN(CCO)CC1)Nc1ccc(OCc2ccccc2)cc1	2	-2	2	-9	19226*	3
CCc1nnc(NC(=O)CSc2nc3ccccc3o2)s1	1	4	2	-7	22539*	-1
COc1cc(C)c(Br)cc1S(=O)(=O)NCCN1CCOCC1	1	1	0	0	4784	-4
C#CCNC(=O)C[C@H]1C[C@@]2(C(=O)OC)C(=C[C@H](COCc3ccccc3)O[C@@H]2C)N(Cc2ccc(Cl)cc2Cl)C1=O	.	.	.	5	.	.
COc1ccc(-n2c(SCC(=O)N3CCCCC3)nc(O)cc2=O)cc1	-3	2	-3	8	21636*	2
O=C(c1ccc2ccccc2c1)N1CCN(c2ccccc2)CC1	?	-3	-1	2	19676*	-1
CCCCN(c1ccccc1)S(=O)(=O)c1ccc2c(c1)CCN2C(=O)CCC(=O)O	2	-3	1	17	22207*	-6
SMILES	BoNT A protease	3CLpro inhibitor	BoNT-F LC inh	CCHF vOTU inh	Bead autofluor	Anthrax LF inh2
COc1ccc(/C=C/C(=O)c2cc3c(cc2N)OCO3)cc1	-1	0	-4	-10	3951	-4
O=c1[nH]c(Nc2ccc(F)cc2)cc2ccccc12	?	0	-2	105*	23479*	-2
CCN1CCN(C(=O)c2ccccc2N(Cc2ccccc2)S(=O)(=O)c2ccc(C)cc2)CC1	?	1	1	7	21954*	-3
CCc1ccc([C@@H]2CC=C(C(=O)O)[C@H](c3ccccc3)N2S(=O)(=O)c2ccc(C)cc2)cc1	0	.	-2	21	4435	-7
C#CCN1CC(N(C)CCOC(=O)c2cccs2)CS1(=O)=O (stereo not given)	.	.	.	-3	.	.
O=c1c2ccccc2nnn1CSc1nnc(COc2ccc(Cl)cc2)n1Cc1ccco1	?	-6	-4	11	22380*	-4
COc1cc(OC)cc(C(=O)N2CCC3(CC2)NCCc2[nH]cnc23)c1	0	0	0	8	6079	-2
O=C(O)CSc1ncnc2sc3c(c12)CCCC3	0	5	0	-9	4441	0
O=S(=O)(Cc1ccccc1)N1CCC(c2nc(-c3cccs3)no2)CC1	?	2	8	.	18652*	-6
O=C(Nc1ccc(F)cc1)Nc1c(-c2ccc(F)cc2)nc2ncccn12	.	.	.	-15	.	.
C/C(CC1CC(COCCC(C)C)OC1=O)=N\NC(N)=S (stereo not given)	1	2	1	-12	20283*	-2
CC(C)=NNc1nc(-c2ccccc2)cs1	1	-1	-3	-6	2266	0
CCOc1ccc(N2C(=O)/C(=C/c3ccco3)C(=O)NC2=S)cc1	3	4	47*	.	2781	-11
CCC(C(=O)O)N1C(=O)/C(=C/C(C)=C/c2ccccc2)SC1=S (stereo not given)	-1	3	0	22	4339	-1
O=C(Nc1ccc(F)cc1)C1CCN(c2nnnn2-c2ccccc2)CC1	?	2	1	5	19751*	2
Cc1nn(CC(=O)N(C)C)c(=O)c2ccccc12	1	1	1	-8	22253*	1
O=C(CN1CCc2ccccc2C1)NCc1ccco1	3	-1	3	-6	19256*	-8
N/C(=N\OC(=O)Cc1ccc(-c2ccccc2)cc1)c1cccnc1	2	2	3	-7	15735	-2
COc1ccc(C)cc1S(=O)(=O)NCc1ccccn1	0	.	1	-2	3650	-5
COC(=O)[C@]12CCCCC=C1N(Cc1ccccc1)C(=O)[C@H](CC(=O)NCCCCc1ccccc1)C2	0	.	3	11	6186	-5
C[C@H](O)[C@@H]1CN2CCc3c([nH]c4ccc(-c5ccc6c(c5)OCO6)cc34)[C@@H]2C[C@@H]1N(C)C(=O)NC1CCCCC1	0	.	-10	-3	4276	1
CCS(=O)(=O)c1ccc2oc(Nc3cc(C)cc(C)c3)nc2c1	-1	1	-2	-1	20341*	-2
Cc1ccsc1CNn1cnnc1SCc1ccc(Cl)cc1	-4	3	-7	9	23748*	0
CCOC(=O)C(C)Oc1c(C(=O)OC)sc2ncccc12 (stereo not given)	-1	-4	-1	3	4529	-1
